# From PubChem BioAssay
# BioA inh: inhibitors of Mycobacterium tuberculosis BioA enzyme. purified M. tuberculosis BioA enzyme, plate reader. inhibition, % at 9.99 µM. 360,000 tested, 0.096% active. AID 602481; in the data active = inhibition above about 40%
# GDH-TPI counter: inhibits GDH-TPI coupling enzymes, artifact for Mtb FBA screen; GDH-TPI coupled enzyme counterscreen, NADH absorbance; inhibition, % at 4.8 µM; 360,000 tested, 1.2% active; AID 588335; in the data active = inhibition above about 30%;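 also: 0% = DMSO wells and 100% = wells lacking the enzyme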
# Mtb hypoxia rep: reduces hypoxia-regulated biosensor signal in M. tuberculosis; M. tuberculosis hypoxia-regulated fluorescent reporter, fluorescence; fluorescence inhibition, % (no concentration beside the values); 300,000 tested, 0.1% active; in the data active = fluorescence inhibition mostly above about 23%, no sharp cut-off; inactive = mostly below about 17%
# FadD28 FP inh: M. tuberculosis FadD28 bisubstrate binding inhibition. AID 588549. inhibition, % at 12.5 µM. 360,000 tested, 0.22% active. FadD28 bisubstrate probe binding, fluorescence polarization; in the data active = inhibition above about 8.5%, passing the limit was not always enough
# Mtb FBA inh: Mtb fructose-bisphosphate aldolase inhibition; purified M. tuberculosis FBA, fluorescence read-out; inhibition, % at 1 µM; 360,000 tested, 2.3% active; AID 588726; in the data active = inhibition above about 27%;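 also: 0% = vehicle and 100% = reference inhibitor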
# Target sequence (P9WQA3 whole entry, looked up): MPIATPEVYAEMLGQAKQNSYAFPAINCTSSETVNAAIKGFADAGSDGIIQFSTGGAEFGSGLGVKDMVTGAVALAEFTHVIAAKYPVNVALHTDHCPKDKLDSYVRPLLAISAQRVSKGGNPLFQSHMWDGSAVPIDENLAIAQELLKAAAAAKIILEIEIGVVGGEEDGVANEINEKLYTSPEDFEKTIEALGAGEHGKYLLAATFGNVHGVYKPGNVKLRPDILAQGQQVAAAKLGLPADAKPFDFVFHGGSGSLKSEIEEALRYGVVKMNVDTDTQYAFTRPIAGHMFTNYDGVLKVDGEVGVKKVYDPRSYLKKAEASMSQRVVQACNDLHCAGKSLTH
# * marks the source's active call; other numbers are inactive results; / = not tested or not shown; + = active, no number; ! = not active in a repeat. The list is not random: actives were taken first. Their share in the collection is about 2.9%.
SMILES,BioA inh,GDH-TPI counter,Mtb hypoxia rep,FadD28 FP inh,Mtb FBA inh
CN(Cc1ccccc1F)Cc1cc(=O)oc2cc(O)c(Cl)cc12,-1,7,4,-3,+
N#Cc1c(-c2ccccc2)cc(-c2ccccc2)[nH]c1=O,-1,12,10,-3,12
COc1cc(NC(=O)Cc2ccccc2)c(C(=O)O)cc1OC,/,0,7,-3,-1
CN(C)c1ccc(/C=N/NC(=O)CNC(=O)c2ccncc2)cc1,-1,33*,/,-2,5
CC(C)C[C@H](NC(=O)CCCn1nnc2ccccc2c1=O)C(=O)O,-1,59*,12,0,-1
O=C([O-])c1ccc(-[n+]2c(-c3ccccc3)cc(-c3ccccc3)cc2-c2ccccc2)cc1,1,21,-1,1,7
O=C(C1CCCCC1)N1[C@H](CO)[C@@H]2c3ccccc3NC[C@@H]21,-1,/,/,/,/
Cc1ccc(S(=O)(=O)N[C@@H]2CC[C@@H](CCNC(=O)CN3CCOCC3)O[C@H]2CO)cc1,-3,/,/,/,/
COc1ccc(-c2nc3c(=O)n(C)c(=O)[nH]c3n2CCc2ccccc2)cc1,1,8,/,-3,184*
C=C(C)COc1ccc2c(C)c(CC(=O)N3C[C@H]4C[C@@H](C3)c3cccc(=O)n3C4)c(=O)oc2c1,0,29,/,0,114*
O=C(NCCc1ccc(Cl)cc1)c1cnc2n(c1=O)CCS2,0,2,8,-4,-1
CSc1nc(NCCCO)c2c3c(sc2n1)CN(C)CC3,/,-1,-5,-4,176*
C[C@@H]1CN([C@H](C)CO)C(=O)c2cc(NC(=O)Nc3ccccc3)ccc2O[C@@H]1CN(C)C,-1,/,/,/,/
O=C(C[C@H]1C=C[C@@H](NC(=O)c2ccc(F)cc2)[C@H](CO)O1)NCCc1ccncc1,0,/,/,/,/
Cc1ccc(S(=O)(=O)N(C)C[C@@H]2Oc3ccc(NC(=O)CCCN(C)C)cc3C(=O)N([C@@H](C)CO)C[C@H]2C)cc1,-2,/,/,/,/
COCC(=O)Nc1ccc2c(c1)[C@H]1C[C@H](CC(=O)N(C)C)O[C@H](CO)[C@H]1O2,-1,/,/,/,/
Cc1cc2c(=O)n(NC(N)=O)c(C)nc2s1,-1,-2,/,-4,150*
Cc1ccc(SCc2c(C(=O)N/N=C/c3ccc(C)o3)nnn2-c2nonc2N)cc1,1,39*,/,-2,2
COc1cccc(-n2c(SCC(=O)N3CCOCC3)nc3c([nH]c4ccccc43)c2=O)c1,0,33*,-11,-4,0
Cc1cc2n(c(=O)c1C#N)CCCN2c1ccccc1,7,58*,3,0,4
O=C1NC2=C(C(=O)c3ccccc32)C(c2ccccc2)N1 (stereo not given),0,2,5,-4,0
C#CCOCCOCCOCCNc1nc(N2CCN(C(=O)CCCCCCCCCCNC(=O)[C@H]([C@@H](C)CC)n3cc(CCCCN=C(N)N)nn3)CC2)nc(N2CCN(C(=O)CCCCCCCCCCNC(=O)[C@@H]([C@H](C)O)n3cc(C)nn3)CC2)n1,-2,8,/,15*,1
CCn1nc([N+](=O)[O-])c(C(C#N)c2nc3cc(C(F)(F)F)ccc3s2)c(Cl)c1=O (stereo not given),-4,20,16,45*,-5
CC(C)NC(=O)N(C)C[C@@H]1Oc2ccc(NC(=O)Nc3ccccc3)cc2C(=O)N([C@H](C)CO)C[C@H]1C,0,/,/,/,/
O=C(NN=C1CCCC1)c1sc2ccccc2c1Cl,/,0,14,-5,-2
SMILES,BioA inh,GDH-TPI counter,Mtb hypoxia rep,FadD28 FP inh,Mtb FBA inh
COc1ccc(C(C)=NOC/C(O)=C(\C#N)c2nc3ccccc3[nH]2)cc1,/,/,0,/,/
CCN(CC(=O)Nc1c(F)cccc1F)C(=O)Cc1ccccc1,1,-6,15,9.7*,-2
Cc1cc(C(F)(F)F)c(C#N)c(=O)[nH]1,-2,15,/,-1,137*
CCn1c2ccccc2c2cc(C=NNC(=O)c3ccccc3)ccc21,/,/,3,/,/
O=C(C[C@@H]1C[C@@H]2c3cc(NC(=O)NC4CCCC4)ccc3O[C@@H]2[C@H](CO)O1)NCc1cccc(F)c1,-3,/,/,/,/
CN1C(=O)c2cc(NC(=O)C3CC3)ccc2OC[C@H]2O[C@H](CC(=O)NCCc3ccncc3)CC[C@H]21,-1,/,/,/,/
O=C(C[C@H]1C=C[C@H](NC(=O)C2CCC2)[C@H](CO)O1)NC1CCC1,0,/,/,/,/
C[C@@H]1CN([C@@H](C)CO)C(=O)c2cc(C3=CCCC3)cnc2O[C@@H]1CN(C)Cc1cccc(F)c1,3,/,/,/,/
CCOC(=O)CN1N=C(/C=C/c2ccc(OC)cc2)CCC1=O,-1,38*,/,1,1
COc1ccc(C(=O)ON=C2C(=O)N(C)c3ccccc32)cc1,/,/,7,/,/
Cc1nn(C)c(C(=O)N/N=C/c2cccnc2)c1Cl,44*,2,/,2,2
O=C(Nc1ccccc1)Nc1ccc2c(c1)[C@@H]1C[C@H](CC(=O)N3CCOCC3)O[C@H](CO)[C@@H]1O2,1,/,/,/,/
COc1ccccc1OCCn1cc(C=NNC(=O)c2ccncc2)c2ccccc21,/,/,25,/,/
COc1cc(OC)c(C(=O)C=Cc2ccc(OC)c(OC)c2)c(OC)c1,-2,35*,0,-2,0
Cc1nn2c(-c3ccccc3)c(-c3ccccc3)nc2[nH]c1=O,0,17,/,1,8
CC(=O)Cc1nsc(NC(=O)c2ccc(-c3cccc(Cl)c3)o2)n1,-1,61*,6,-3,4
O=C(O)C1CCN(C(=O)CCN2C(=O)S/C(=C\c3ccccc3)C2=O)CC1,1,35*,/,0,-2
COc1cc(/C=C2/S/C(=N/S(=O)(=O)c3ccccc3)NC2=O)c([N+](=O)[O-])cc1OC,-3,26,-1,4,-5
COc1ccc(/C=N/NC(=O)c2ccc[nH]2)cc1,2,32*,/,-5,-2
CCNc1nc2nc3ccc(C)cn3c(=O)c2cc1C(=O)NCC1CCCO1 (stereo not given),/,-3,13,-2,+
CCC(=O)Nc1nnc(S(=O)(=O)N(C)Cc2ccco2)s1,2,6,5,1,-1
Cc1cc(OCC(=O)N2CCC(O)(c3ccc(Cl)cc3)CC2)c2c(C)cc(=O)oc2c1,-3,7,-11,-1,4
C/C(=N\Nc1nccnc1Cl)c1ccc(O)c(C)c1,-6,44*,/,1,2
N#C/C(=C(/O)CN1CCOCC1)c1nc2ccccc2s1,-1,39*,/,0,9
O=C(Nc1ncc2c(n1)-c1ccccc1OC2)c1ccccc1Cl,-2,20,5,-5,113*
SMILES,BioA inh,GDH-TPI counter,Mtb hypoxia rep,FadD28 FP inh,Mtb FBA inh
Cn1c(=O)c2cc(NC(=S)NC3CCCCC3)ccc2n1Cc1ccc(Cl)cc1,1,3,/,17*,24
CO[C@H](CN(C)S(=O)(=O)c1cccc(Cl)c1)[C@@H](C)CN(C(=O)Nc1ccccc1F)[C@@H](C)CO,2,/,/,/,/
COc1ccc(C(C)=NNC(=S)NCCc2ccccc2)c(O)c1,/,/,7,/,/
CCOc1ccc2nc(NCCNC(=O)C3CC3)c(C)cc2c1,1,13,/,0,21
O=C(c1ccccn1)N(Cc1cc2ccccc2[nH]c1=O)C1CCCCC1,-1,10,/,0,+
Cc1ccc(SCC(=O)Nc2ccc(-c3nnc(-c4ccco4)o3)cc2)cc1,0,31*,4,-1,1
Cc1cc(N(C)C)c(C#N)c(=O)[nH]1,-1,-9,/,-4,2
Cc1noc(C)c1S(=O)(=O)N(C)C[C@@H]1OCCCC[C@@H](C)Oc2ccc(NC(=O)Nc3cccc4ccccc34)cc2C(=O)N([C@@H](C)CO)C[C@H]1C,1,/,/,/,/
O=C(N/N=C\c1ccc(Sc2ccccn2)o1)c1cccc(Br)c1,5,32*,/,-4,-1
